# In the supplement of paper PMC8728848:
# Only a selection was taken, and the strongest signals are over-represented in it overall.
# B1: Gal 10 (Homo sapiens), Q05315 (protein)
# chain: MSLLPVPYTEAASLSTGSTVTIKGRPLVCFLNEPYLQVDFHTEMKEESDIVFHFQVCFGRRVVMNSREYGAWKQQVESKNMPFQDGQEFELSISVLPDKYQVMVNGQSSYTFDHRIKPEAVKMVQVWRDISLTKFNVSYLKR
# Columns and labels:
# Test in all cases: glycan array binding signal (z-score within array); higher = stronger binding
# Conditions in all cases: glycan notation: IUPAC condensed, linker removed
# Gal6S(b1-4)Glc6S = target: Gal6S(b1-4)Glc6S
# Procedure, shortened: (§1)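 From the Consortium for Functional Glycomics database, 3228 arrays were curated, keeping only those whose protein sequence was available. Binding is given as a within-array Z-score averaged across arrays sharing a protein sequence and across linkers. Negative Z-scores can be read as non-binding.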
# Gal6S(b1-4)GlcNAc = target: Gal6S(b1-4)GlcNAc
# Procedure, shortened: as §1
# GalNAc(a1-3)Gal = target: GalNAc(a1-3)Gal
# Procedure, shortened: as §1
# GalNAc(a1-3)GalNAc = target: GalNAc(a1-3)GalNAc
# Procedure, shortened: as §1
# GalNAc(b1-3)GalNAc = target: GalNAc(b1-3)GalNAc
# Procedure, shortened: as §1
# GalNAc(b1-4)Gal(b1-4)Glc = target: GalNAc(b1-4)Gal(b1-4)Glc
# Procedure, shortened: as §1
# Glc(b1-4)Glc = target: Glc(b1-4)Glc
# Procedure, shortened: as §1
# [1] = target: GlcNAc(a1-4)Gal(b1-4)GlcNAc
# Procedure, shortened: as §1
# [2] = target: GlcNAc(a1-4)Gal(b1-4)GlcNAc(b1-3)Gal(b1-4)GlcNAc(b1-3)Gal(b1-4)GlcNAc
# Procedure, shortened: as §1
# [3] = target: GlcNAc(a1-4)Gal(b1-4)GlcNAc(b1-3)Gal(b1-4)[Fuc(a1-3)]GlcNAc(b1-3)Gal(b1-4)[Fuc(a1-3)]GlcNAc
# Procedure, shortened: as §1
# [4] = target: GlcNAc(b1-3)Gal(b1-4)GlcNAc(b1-2)Man(a1-3)[GlcNAc(b1-3)Gal(b1-4)GlcNAc(b1-2)Man(a1-6)]Man(b1-4)GlcNAc(b1-4)[Fuc(a1-6)]GlcNAc
# Procedure, shortened: as §1
# [5] = target: GlcNAc(b1-4)GlcNAc(b1-4)GlcNAc
# Procedure, shortened: as §1
# [6] = target: GlcNAc(b1-4)[GlcNAc(b1-6)]GalNAc
# Procedure, shortened: as §1
# Kdn(a2-6)Gal(b1-4)GlcNAc = target: Kdn(a2-6)Gal(b1-4)GlcNAc
# Procedure, shortened: as §1
# [7] = target: Man(a1-2)Man(a1-3)[Man(a1-2)Man(a1-6)]Man
# Procedure, shortened: as §1
# [8] = target: Neu5Ac(a2-3)Gal(b1-3)GalNAc
# Procedure, shortened: as §1
# [9] = target: Neu5Ac(a2-3)Gal(b1-3)GalNAc(b1-4)[Neu5Ac(a2-8)Neu5Ac(a2-3)]Gal(b1-4)Glc
# Procedure, shortened: as §1
# [10] = target: Neu5Ac(a2-3)Gal(b1-3)GlcNAc(b1-3)GalNAc
# Procedure, shortened: as §1
# [11] = target: Neu5Ac(a2-3)Gal(b1-3)[Fuc(a1-4)]GlcNAc(b1-3)Gal(b1-3)[Fuc(a1-4)]GlcNAc
# Procedure, shortened: as §1
# [12] = target: Neu5Ac(a2-3)Gal(b1-4)[Fuc(a1-3)]GlcNAc(b1-2)Man
# Procedure, shortened: as §1
# [13] = target: Neu5Ac(a2-3)Gal6S(b1-4)GlcNAc
# Procedure, shortened: as §1
# Neu5Ac(a2-6)Gal(b1-4)Glc = target: Neu5Ac(a2-6)Gal(b1-4)Glc
# Procedure, shortened: as §1
# [14] = target: Neu5Ac(a2-6)Gal(b1-4)GlcNAc(b1-2)Man(a1-3)[Neu5Ac(a2-6)Gal(b1-4)GlcNAc(b1-2)Man(a1-6)]Man(b1-4)GlcNAc(b1-4)GlcNAc
# Procedure, shortened: as §1
# [15] = target: Neu5Ac(a2-6)Gal(b1-4)GlcNAc(b1-2)[Neu5Ac(a2-6)Gal(b1-4)GlcNAc(b1-4)]Man(a1-3)[GlcNAc(b1-4)][Neu5Ac(a2-6)Gal(b1-4)GlcNAc(b1-4)Man(a1-6)]Man(b1-4)GlcNAc(b1-4)GlcNAc
# Procedure, shortened: as §1
# [16] = target: Neu5Ac(a2-6)Gal(b1-4)GlcNAc(b1-3)Gal(b1-3)GlcNAc
# Procedure, shortened: as §1
# [17] = target: Neu5Ac(a2-6)Gal(b1-4)GlcNAc(b1-3)Gal(b1-4)GlcNAc(b1-3)Gal(b1-4)GlcNAc(b1-2)Man(a1-3)[Neu5Ac(a2-6)Gal(b1-4)GlcNAc(b1-3)Gal(b1-4)GlcNAc(b1-3)Gal(b1-4)GlcNAc(b1-2)Man(a1-6)]GalNAc
# Procedure, shortened: as §1
# [18] = target: Neu5Ac(a2-6)Gal(b1-4)GlcNAc(b1-3)Gal(b1-4)GlcNAc(b1-6)[Gal(b1-3)]GalNAc
# Procedure, shortened: as §1
# [19] = target: Neu5Ac(a2-8)Neu5Ac(a2-3)Gal(b1-3)GalNAc(b1-4)[Neu5Ac(a2-8)Neu5Ac(a2-3)]Gal(b1-4)Glc
# Procedure, shortened: as §1
# [20] = target: Neu5Ac(a2-8)Neu5Ac(a2-8)Neu5Ac(a2-8)Neu5Ac(a2-3)[GalNAc(b1-4)]Gal(b1-4)Glc
# Procedure, shortened: as §1
# [21] = target: Neu5Gc(a2-3)Gal(b1-4)[Fuc(a1-3)]GlcNAc
# Procedure, shortened: as §1
# [22] = target: Neu5Gc(a2-6)Gal(b1-4)GlcNAc
# Procedure, shortened: as §1
binder,measurement,setting,value
B1,glycan array binding signal (z-score),Gal6S(b1-4)Glc6S,-0.014
same,glycan array binding signal (z-score),Gal6S(b1-4)GlcNAc,-0.568
same,glycan array binding signal (z-score),GalNAc(a1-3)Gal,-0.104
same,glycan array binding signal (z-score),GalNAc(a1-3)GalNAc,-0.834
same,glycan array binding signal (z-score),GalNAc(b1-3)GalNAc,-0.693
same,glycan array binding signal (z-score),GalNAc(b1-4)Gal(b1-4)Glc,2.27
same,glycan array binding signal (z-score),Glc(b1-4)Glc,-0.17
same,glycan array binding signal (z-score),[1],-0.744
same,glycan array binding signal (z-score),[2],0.459
same,glycan array binding signal (z-score),[3],3.48
same,glycan array binding signal (z-score),[4],-0.014
same,glycan array binding signal (z-score),[5],-0.449
same,glycan array binding signal (z-score),[6],-0.956
same,glycan array binding signal (z-score),Kdn(a2-6)Gal(b1-4)GlcNAc,0.098
same,glycan array binding signal (z-score),[7],-0.68
same,glycan array binding signal (z-score),[8],-0.079
same,glycan array binding signal (z-score),[9],0.255
same,glycan array binding signal (z-score),[10],-0.378
same,glycan array binding signal (z-score),[11],1.14
same,glycan array binding signal (z-score),[12],2.57
same,glycan array binding signal (z-score),[13],-0.415
same,glycan array binding signal (z-score),Neu5Ac(a2-6)Gal(b1-4)Glc,-0.381
same,glycan array binding signal (z-score),[14],0.509
same,glycan array binding signal (z-score),[15],2.9
same,glycan array binding signal (z-score),[16],-0.312
same,glycan array binding signal (z-score),[17],3.41
same,glycan array binding signal (z-score),[18],-0.176
same,glycan array binding signal (z-score),[19],-0.741
same,glycan array binding signal (z-score),[20],0.562
same,glycan array binding signal (z-score),[21],0.205
same,glycan array binding signal (z-score),[22],-0.495
